These results are taken from PubChem BioAssay AID602477 (National Center for Advancing Translational Sciences (NCATS), 2012).

The structures appear in SMILES notation. Records with an inconclusive call do not appear. The source made the active and inactive calls. The call rests on the fitted dose curve; in most records, active means well fitted activation curve with a large enough effect; inconclusive means small, poorly fitted or top-dose-only effect; inactive means no such curve, though single readings can be large or run the other way.

This assay can be described thus: FLuc inhibitory activity for the follow-up compounds in a cell-based assay to assess the activity of miR-21. The note with it: HeLa miR-21-FLuc reporter, luciferase luminescence, 48 h; series mostly up to 38.3 µM. An excerpt:
NCGC Assay Overview: Firefly (Photinus pyralis) luciferase is one of the most commonly used transcriptional reporters. It is considered one of the more dynamically responsive reporters - that is, responsive to changes in reporter transcription - as it requires no post-translational modifications and is enzymatically active directly after protein synthesis (Wood, 1998). With no endogenous expression in mammalian cells and without the requirement of external excitation, it offers very little background signal, thus generally providing excellent signal to background for most assays. Previous profiling work to determine the prevalence of compounds that affect FLuc enzymatic activity (PubChem AID 411) identified that ~3% of the MLSMR library (then at ~72K) inhibited FLuc (Auld et al., 2008). […] Of the compounds identified in this profile that inhibited FLuc, 151 compounds were selected for further analysis, in an effort to better understand their mode of inhibiting FLuc. The assay described here was to determine the activity of the compounds in a cell-based firefly luciferase reporter gene assay originally designed to identify antagonists of miR-21. Compounds that inhibit miR-21 or compounds that stabilize FLuc intracellularly are identified as active compounds in the assay.
NCGC Assay Protocol Summary: Reagents: In-house detection reagent: 300mM Tris-HCl, 300mM Trizma base, 300mM MgCl, 1% Triton-X100, 5mM DTT, 500uM Coenzyme A trilithium salt (Sigma #C3019),450uM ATP (Sigma #A7699), 1mM D-luciferin sodium salt monohydrate (Biosynth #L8240) HeLa cells stably expressing firefly luciferase (FLuc) under the control of a CMV promoter (upstream) and a miR-21 binding sequence directly downstream of the gene. These cells endogenously express miR-21. Control compounds used were two known firefly luciferase inhibitors (3-(5-(3-chlorophenyl)-1,2,4-oxadiazol-3-yl)benzoic acid and 5-(2-fluorophenyl)-3-phenyl-1,2,4-oxadiazole), and DMSO. Assay Summary: 6uL of HeLa miR-21-FLuc cells in assay buffer (DMEM, Invitrogen #21063-029; 10% FBS, HyClone #SH30071.03) were dispensed at 2000cells/well (3.3 x 10^5 cells/mL) into Greiner solid-white TC-treated 1536-well plates using a Multidrop Combi (Thermo Fisher Scientific). Plates were incubated for one hour at 37 degree Celsius, 95% humidity, 5% CO2. These assay plates were then treated with 23nL of compound or DMSO using a Kalypsys pin tool, which allows for delivery of a 12-point titration of each compound to the assay plate, with a final compound concentration ranging from approximately ~38uM to 0.2nM. Assay plates were then incubated for 48 hours. After incubation, plates were allowed to come to RT for one hour prior to delivery of 3uL of 3X luciferase detection reagent. After a 15 minute incubation to allow for cell lysis, luciferase activity was measured using a ViewLux CCD imager (PerkinElmer), with an average exposure time of 2-12 seconds.
Take `O=C(O)c1cccc(NC(=O)c2cccc(S(=O)(=O)Nc3cccc(F)c3)c2)c1`: the Potency result was “inactive”. The figure for `Cn1c(N/N=C/c2cc3ccccc3nc2Cl)nc2ccccc21` is 711 nM (active). The figure for `O=C(O)c1cccc(NC(=O)c2cccc(S(=O)(=O)N3CCCCC3)c2)c1` is 14200 nM (active); for `Nc1ccc2nc(-c3ccc(O)cc3)sc2c1` it is 400 nM (active).

Regarding `CC(C)Oc1ccc(C(=O)Nc2ccc(-c3nc4ccccc4s3)cc2)cc1`, the Potency is 1130 nM (active). The figure for `CCOc1ccc2nc(NC(=O)c3ccccc3)sc2c1` is 100 nM (active); for `COc1ccc(C(=O)Nc2ccccc2C(=O)Nc2ccccc2C(=O)O)cc1` it is 8950 nM (active); for `O=C(Nc1ccc(-c2nc3ccccc3s2)cc1)C1=COCCO1` it is 10 nM (active). Take `CCOc1ccc(C(=O)Nc2cccc(C(=O)O)c2)cc1Cl`: the Potency is 356 nM (active). In the case of `COc1ccc2nc(NC(=O)c3ccc4ncsc4c3)sc2c1`, the Potency was 2830 nM (active). The figure for `COc1cccc(-c2nc3ccccc3s2)c1` is 252 nM (active); for `Cc1ccc(C(=O)Nc2cccc(C(=O)O)c2)cc1` it is 126 nM (active); for `CCCC(=O)Nc1nc2ccc(OCC)cc2s1` it is 2830 nM (active). For the compound `COc1ccc(C(=O)Nc2ccccc2C(=O)Nc2ccc(C(=O)O)cc2)cc1`, the Potency is 8950 nM (active). The figure for `O=C(Nc1ccc(Cl)cc1-c1nc2ccccc2s1)c1ccco1` is 20000 nM (active); for `O=C(Nc1cccc(-c2nc3ccccc3s2)c1)C1=COCCO1` it is 12600 nM (active); for `O=C(Cc1ccccc1)Nc1ccccc1C(=O)Nc1ccc(C(=O)O)cc1` it is “inactive”. The result for `Cc1c(NS(C)(=O)=O)cccc1-c1nc2ccccc2s1` reads 4000 nM (active); that for `COc1ccc(C(=O)Nc2ccccc2C(=O)N/N=C/c2ccc(O)c(OC)c2)cc1`, “inactive”.

Consider `O=C(Cc1ccccc1)Nc1ccc(C(=O)Nc2ccccc2C(=O)O)cc1`, for which the Potency result is “inactive”.

For `COc1ccc(CC(=O)Nc2cccc(C(=O)Nc3ccccc3C(=O)O)c2)cc1OC`, the Potency was 5040 nM (active). The result for `CN(C)c1cccc(C(=O)Nc2ccc(-c3nc4ccccc4s3)cc2)c1` reads 503 nM (active); that for `COc1ccc2nc(NC(=O)c3cnccn3)sc2c1`, 200 nM (active); that for `CC(=O)Oc1ccc(C(=O)Nc2ccccc2C(=O)Nc2cccc(C(=O)O)c2)cc1`, “inactive”. As for `CC(C)c1ccc(C(=O)Nc2ccc(-c3nc4ccccc4s3)c(Cl)c2)cc1`, the Potency was 7980 nM (active). The figure for `Cc1ccc(C(=O)Nc2ccccc2C(=O)O)cc1S(=O)(=O)N1CCCCCC1` is 2830 nM (active); for `O=C(Nc1ccccc1C(=O)O)c1ccccc1` it is 25200 nM (active); for `O=C(Nc1cccc(-c2nc3ccccc3s2)c1)c1cc(-n2cnnc2)ccc1Cl` it is 4490 nM (active).

On to `Cc1cccc(C(=O)Nc2ccccc2C(=O)Nc2ccc(C(=O)O)cc2)c1`, for which the Potency is 15900 nM (active). The result for `COc1ccc2nc(NC(=O)c3ccco3)sc2c1` reads 100 nM (active).

For the compound `COc1ccc2nc(NC(=O)Cc3cccs3)sc2c1`, the Potency was 2830 nM (active). The result for `O=C(Nc1ccccc1C(=O)O)c1ccc(NC(=O)C2CCCO2)cc1` (stereo not drawn) reads “inactive”; that for `CCOc1ccc2nc(NC(=O)c3cccnc3)sc2c1`, 1130 nM (active).

For the compound `O=C(Nc1ccccc1C(=O)O)c1ccc(Cl)c(S(=O)(=O)N2CCOCC2)c1`, the Potency was 12600 nM (active). The result for `Nc1ccccc1-c1nc2ccccc2s1` reads 3180 nM (active); that for `O=C(Nc1ccccc1C(=O)O)c1cc(S(=O)(=O)NCc2ccccc2)ccc1Cl`, “inactive”; that for `Cc1c(NC(=O)C(C)(C)C)cccc1-c1nc2ccccc2s1`, 10000 nM (active). The result for `Cc1ccc(C(=O)Nc2cccc(C(=O)O)c2)cc1S(=O)(=O)N1CCOCC1` reads 12600 nM (active).
